Source: PubChem BioAssay AID1053127 (Broad Institute, 2014)
Entries with a potency or affinity are not part of this list.

Assay: YAP1 overexpression rescue of CTGF inhibition – DLD1 cells, RT-qPCR, cherry-pick, mechanism study for YAP1 pathway inhibitor project, dose response (AID 1053127)
Settings: DLD1 YAP1-overexpressing, CTGF mRNA qPCR, 24 h; series mostly up to 26 µM; CTGF fold change (delta-delta-Ct), lower = inhibition: at the top concentration;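 active means compounds whose fitted curve of lowered CTGF expression reaches half effect within a set concentration limit; inconclusive means flat moderate drop in CTGF, or unreliable curve fit; inactive means the rest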

CTGF fold change (delta-delta-Ct), lower = inhibition, inactive:
NCC[C@H]1CC[C@@H](NC(=O)NC2CCCCC2)[C@H](CO)O1 1.29 unspecified, C[C@@H]1CC=CC[C@@H](c2cccc(Cl)c2)NC(=O)[C@H](Cc2ccccc2)N(C)C(=O)c2ccccc2O1 (mixture of isomers) 0.763 unspecified, COc1cccc(C#Cc2ccc3c(c2)O[C@@H](CN(C)C(=O)CN2CCOCC2)[C@@H](C)CN([C@@H](C)CO)S3(=O)=O)c1 1.36 unspecified, CN1C(=O)c2cc(NS(=O)(=O)c3ccccc3F)ccc2OC[C@@H]2O[C@@H](CC(=O)NC3Cc4ccccc4C3)CC[C@@H]21 1.29 unspecified, Cc1ccc(S(=O)(=O)N[C@H]2C=C[C@H](CC(=O)NCc3ccc(Cl)c(Cl)c3)O[C@H]2CO)cc1 0.997 unspecified, CC(C)(C)[S@](=O)N1Cc2cc(C(=O)NCCc3ccncc3)nc(-c3cccc(-c4cccc(C#N)c4)c3)c2[C@@H]1CCO 1.03 unspecified, COc1ccc(S(=O)(=O)Nc2ccc3c(c2)C(=O)N([C@@H](C)CO)C[C@H](C)[C@@H](CN(C)S(=O)(=O)c2ccc(Cl)cc2)OCCCC[C@@H](C)O3)cc1 1.31 unspecified, O=C(c1cccc(F)c1)N1CCCCN2[C@@H](CO)[C@H](c3ccc(C#CC4(O)CCCC4)cc3)[C@@H]2C1 0.713 unspecified, O=C(c1cccc(F)c1)N1CCCCN2[C@H](CO)[C@H](c3ccc(C#CC4(O)CCCC4)cc3)[C@@H]2C1 0.87 unspecified
